Inconclusive results are not listed. Entries that show only a call come without a potency. Calls of active or inactive are those of the source. Calls follow the shape of the dose curve; as a rule, active = well fitted curve in the direction sought with a large enough effect; inconclusive = small, poorly fitted or top-dose-only effect, or another doubt; inactive = no such curve, though single readings can be large; an effect the other way counts as inactive or inconclusive.
Assays:
Furin (Homo sapiens) = Furin (Homo sapiens) (UniProt P09958); assay: Furin counterscreen qHTS for Zika virus inhibitors (AID 1347149); also: potency is read from the fitted curve at half-maximal effect; nearly all actives have a fitted effect of over 70% in size
Furin (Homo sapiens), sequence (P09958 whole entry, looked up): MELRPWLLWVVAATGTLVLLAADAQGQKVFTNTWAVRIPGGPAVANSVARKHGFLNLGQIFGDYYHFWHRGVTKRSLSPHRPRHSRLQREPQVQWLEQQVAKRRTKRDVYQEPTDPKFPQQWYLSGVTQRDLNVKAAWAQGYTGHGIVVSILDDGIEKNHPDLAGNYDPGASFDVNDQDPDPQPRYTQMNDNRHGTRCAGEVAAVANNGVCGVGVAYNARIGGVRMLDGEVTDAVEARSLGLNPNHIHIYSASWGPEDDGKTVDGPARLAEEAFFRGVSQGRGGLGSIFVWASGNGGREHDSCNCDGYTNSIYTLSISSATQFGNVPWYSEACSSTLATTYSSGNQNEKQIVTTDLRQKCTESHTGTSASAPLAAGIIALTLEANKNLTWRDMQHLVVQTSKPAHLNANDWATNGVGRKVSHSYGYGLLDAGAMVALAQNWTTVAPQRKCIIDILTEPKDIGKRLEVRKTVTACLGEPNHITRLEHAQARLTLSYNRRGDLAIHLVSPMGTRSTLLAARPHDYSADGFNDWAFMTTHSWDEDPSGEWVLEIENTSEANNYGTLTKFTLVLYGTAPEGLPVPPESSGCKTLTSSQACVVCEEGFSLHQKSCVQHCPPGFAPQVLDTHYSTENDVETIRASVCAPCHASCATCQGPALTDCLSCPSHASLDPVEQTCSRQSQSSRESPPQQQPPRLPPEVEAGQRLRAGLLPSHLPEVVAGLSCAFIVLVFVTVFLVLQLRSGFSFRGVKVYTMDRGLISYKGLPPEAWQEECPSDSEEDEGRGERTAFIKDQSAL
Outline: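 Fluorogenic cleavage of BOC-RVRR-AMC (2 microM final, Km ~15 µM) was monitored (ex 340, em 450 nm) at 37C after 15 min RT preincubation of 5 nM furin with compounds in HEPES pH 7.0 buffer with CaCl2 and Triton X-100. Percent inhibition was fitted to a 4-parameter Hill curve.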

[1] = system: Zika virus NS2B-NS3 protease (linked construct); assay: Confirmatory screen NINDS AMC qHTS for Zika virus inhibitors (AID 1347152); also: nearly all actives have a fitted effect of over 70% in size; also: potency is read from the fitted curve at half-maximal effect
Outline: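 Purified NS2B-NS3 protease with NS2B hydrophilic domain linked to NS3 protease domain by flexible linker, 1 nM final in 10 mM Tris-HCl pH 8.0, 0.01% Tween 20. Compounds preincubated 15 min, room temperature; Bz-Nle-KRR-AMC 10 microM (Km 18.3 µM); 15-min fluorescence change, 4-parameter Hill fit.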

[2] = system: Zika virus NS2B-NS3 protease (unlinked complex); assay: Confirmatory screen GU AMC qHTS for Zika virus inhibitors (AID 1347153); also: nearly all actives have a fitted effect of over 70% in size;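 as to potency: enzyme at 25 nM with substrate at 10 µM below its Km of 18.3 µM; potency is read from the fitted curve at half-maximal effect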
Outline: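 Compounds were preincubated 15 min at room temperature with 25 nM noncovalent NS2B-NS3 protease at pH 8.0; AMC substrate added at 10 microM and 15-min fluorescence gain (340/450 nm) converted to percent inhibition, fitted 4-parameter.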

[3] = system: Zika virus NS2B-NS3 protease; assay: Primary screen GU AMC qHTS for Zika virus inhibitors (AID 1347154); also: nearly all actives have a fitted effect of over 70% in size; also: potency is read from the fitted curve at half-maximal effect
Outline: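 Fluorogenic AMC-substrate cleavage by noncovalent NS2B-NS3 protease complex (25 nM, pH 8.0 Tris buffer with Tween 20) followed for 15 minutes at room temperature (~20% conversion). Percent inhibition from ex340/em450 signal change, fitted by 4-parameter Hill equation.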

[4] = Confirmatory screen NINDS Rhodamine qHTS for Zika virus inhibitors (AID 1347161); also: nearly all actives have a fitted effect of over 60% in size; also: potency is read from the fitted curve at half-maximal effect
Outline: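 Single-chain NS2B-NS3 protease, 25 nM, pH 8.0; compounds preincubated 15 min. Activity: Rhodamine110 release from 1.5 microM substrate over 15 min, room temperature, data fitted to 4-parameter Hill.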

[5] = system: Zika virus NS2B-NS3 protease (linked); assay: 384 well plate NINDS AMC confirmatory qHTS for Zika virus inhibitors (AID 1347163);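 also: linked protease at 5 30 or 60 nM final depending on run; fluorescence of AMC released from Ac-VKTGKR-AMC peptide cleaved by the protease; top concentration of the series differs between compounds; nearly all actives have a fitted effect of over 50% in size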
Outline: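 Linked protease 5/30/60 nM final; cpds up to 1 mM final, ~15 min preinc. Substrate Ac-VKTGKR-AMC 30 microM final. RT, dark, 25 min; FI ex 355/em 460; normalized to no-enzyme/no-inhibitor ctrls.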

[6] = system: Zika virus NS2B-NS3 protease (linked construct); assay: 384 well plate NINDS Rhodamine confirmatory qHTS for Zika virus inhibitors (AID 1347164);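 also: fluorescence from protease cleavage of Ac-LKRR-rhodamine 110 substrate; top concentration of the series differs between compounds; nearly all actives have a fitted effect of over 65% in size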
Outline: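 Linked protease at a final 5 nM, 30 nM or 60 nM was preincubated ~15 min with compounds, then given 10 microM Ac-LKRR-Rhodamine 110. Fluorescence (ex 485/em 538 nm) after 25 min in the dark at room temperature.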

[7] = HepG2 cells viability qHTS for Zika virus inhibitors (AID 1347168)
Outline: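 Compounds were tested in concentration series on cells grown in DMEM containing 4% FBS. After 24 to 48 hours, cellular ATP was measured by luminescence with CellTiter Glo.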

[8] = target: N-terminal Xaa-Pro-Lys N-methyltransferase 1 (Homo sapiens) (UniProt Q9BV86); assay: qHTS Assay for Inhibitors of N-terminal methyltransferase 1 (NTMT1): LOPAC validation of the NTMT1 SAHH-coupled ThioGlo3 Assay (AID 1347143); also: potency is read from the fitted curve at half-maximal effect
N-terminal Xaa-Pro-Lys N-methyltransferase 1 (Homo sapiens), sequence (Q9BV86 whole entry, looked up): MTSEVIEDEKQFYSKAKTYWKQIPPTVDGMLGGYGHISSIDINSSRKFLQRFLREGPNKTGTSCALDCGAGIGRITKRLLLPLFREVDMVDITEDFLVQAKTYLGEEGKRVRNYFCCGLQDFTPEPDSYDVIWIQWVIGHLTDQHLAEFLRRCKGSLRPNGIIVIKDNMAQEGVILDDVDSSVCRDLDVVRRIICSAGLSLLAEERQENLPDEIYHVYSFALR
Outline: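 Inhibition of NTMT1 methylation of peptide SPKRIA is followed by converting SAH with SAHH and labelling the released thiol with ThioGlo3. Plates are read at 340/450nm before and 30 min after reagent addition, both at room temperature.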

[9] = system: Zika virus NS2B-NS3 protease (unlinked); assay: Optimization of GU AMC qHTS for Zika virus inhibitors: Unlinked NS2B-NS3 protease assay (AID 1347151); also: nearly all actives have a fitted effect of over 80% in size; also: potency is read from the fitted curve at half-maximal effect
Outline: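 Noncovalent complex of NS2B hydrophilic domain and NS3 protease domain, 25 nM final, in 10 mM Tris-HCl pH 8.0, 0.01% Tween 20. AMC fluorescence change over 15 min at room temperature was fitted to a 4-parameter Hill equation.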

[10] = target: Lysine-specific demethylase 5B (Homo sapiens) (UniProt Q9UGL1); assay: Optimization screen for KDM5B Histone Demethylases FDH coupled qHTS against the LOPAC library (AID 1347166)
Lysine-specific demethylase 5B (Homo sapiens), sequence (Q9UGL1 whole entry, looked up): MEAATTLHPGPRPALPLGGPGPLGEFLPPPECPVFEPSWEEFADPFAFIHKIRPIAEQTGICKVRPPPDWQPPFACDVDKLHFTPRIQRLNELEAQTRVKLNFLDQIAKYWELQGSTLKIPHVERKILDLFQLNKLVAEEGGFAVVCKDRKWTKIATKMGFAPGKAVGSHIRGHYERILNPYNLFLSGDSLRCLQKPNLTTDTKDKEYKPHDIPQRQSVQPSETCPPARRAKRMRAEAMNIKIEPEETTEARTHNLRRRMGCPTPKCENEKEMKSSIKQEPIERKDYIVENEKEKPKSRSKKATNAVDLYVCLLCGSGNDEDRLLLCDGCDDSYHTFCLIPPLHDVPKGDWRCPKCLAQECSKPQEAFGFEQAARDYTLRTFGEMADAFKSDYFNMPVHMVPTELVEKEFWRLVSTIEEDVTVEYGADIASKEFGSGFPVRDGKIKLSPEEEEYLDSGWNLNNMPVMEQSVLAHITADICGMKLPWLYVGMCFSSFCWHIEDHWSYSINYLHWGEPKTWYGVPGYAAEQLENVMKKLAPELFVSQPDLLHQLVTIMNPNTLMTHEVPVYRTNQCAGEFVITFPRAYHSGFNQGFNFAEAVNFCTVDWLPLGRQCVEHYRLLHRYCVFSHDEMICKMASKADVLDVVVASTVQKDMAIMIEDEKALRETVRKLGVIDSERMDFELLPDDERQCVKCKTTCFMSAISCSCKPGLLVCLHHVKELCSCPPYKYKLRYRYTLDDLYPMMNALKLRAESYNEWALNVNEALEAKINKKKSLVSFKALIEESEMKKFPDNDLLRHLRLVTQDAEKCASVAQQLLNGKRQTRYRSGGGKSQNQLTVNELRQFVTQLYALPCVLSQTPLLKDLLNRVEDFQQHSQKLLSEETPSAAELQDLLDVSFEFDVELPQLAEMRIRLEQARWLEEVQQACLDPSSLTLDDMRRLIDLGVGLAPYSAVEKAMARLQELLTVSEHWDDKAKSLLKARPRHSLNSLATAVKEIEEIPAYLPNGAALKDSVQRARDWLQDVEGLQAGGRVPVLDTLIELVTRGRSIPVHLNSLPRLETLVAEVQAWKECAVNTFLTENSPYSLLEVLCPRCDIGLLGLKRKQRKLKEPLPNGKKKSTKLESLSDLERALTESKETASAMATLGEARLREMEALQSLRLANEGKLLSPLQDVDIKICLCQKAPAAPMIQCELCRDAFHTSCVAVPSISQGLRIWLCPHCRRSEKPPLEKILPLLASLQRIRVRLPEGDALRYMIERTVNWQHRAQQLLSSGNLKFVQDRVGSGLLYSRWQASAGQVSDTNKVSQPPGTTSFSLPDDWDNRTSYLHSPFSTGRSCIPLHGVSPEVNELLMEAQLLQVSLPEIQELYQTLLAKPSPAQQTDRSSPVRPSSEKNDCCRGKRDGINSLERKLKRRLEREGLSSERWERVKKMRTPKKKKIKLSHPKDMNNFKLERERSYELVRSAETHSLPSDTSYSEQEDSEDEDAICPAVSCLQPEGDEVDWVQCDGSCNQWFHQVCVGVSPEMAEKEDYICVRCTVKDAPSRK
Outline: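 KDM5BDeltaAP (200nM final) preincubated 10 min with compound, then 12.5uM H3K4Me3, 25uM a-ketoglutarate, ascorbate, Fe(II), NAD+ and FDH added; 50mM HEPES pH 7.5, 0.01% Tween-20. NADH fluorescence (340/450 nm) change over 30 min, room temperature.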

[11] = system: Zika virus NS2B-NS3 protease (unlinked complex); assay: Primary screen GU Rhodamine qHTS for Zika virus inhibitors: Unlinked NS2B-NS3 protease assay (AID 1347159); also: nearly all actives have a fitted effect of over 60% in size
Outline: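 Percent inhibition derives from the 15-min fluorescence change (ex 480, em 540 nm), normalized to no-enzyme and no-inhibitor wells. Reactions contained 25 nM NS2B-NS3 complex and 1.5 microM substrate in 10 mM Tris-HCl pH 8.0.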

[12] = system: Zika virus NS2B-NS3 protease (linked construct); assay: Primary screen NINDS Rhodamine qHTS for Zika virus inhibitors (AID 1347160); also: nearly all actives have a fitted effect of over 55% in size
Outline: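 In 10 mM Tris-HCl pH 8.0 containing 0.01% Tween 20, linked NS2B-NS3 protease (25 nM final) is exposed to test compounds for 15 min. Cleavage of 1.5 microM Rhodamine110 substrate is tracked by fluorescence over 15 min.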

[13] = Confirmatory screen GU Rhodamine qHTS for Zika virus inhibitors qHTS (AID 1347157); also: nearly all actives have a fitted effect of over 70% in size; also: potency is read from the fitted curve at half-maximal effect
Outline: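 Percent inhibition came from the 15-min rise in Rhodamine110 fluorescence (1.5 microM substrate, ~15% conversion), normalized to no-inhibitor and no-enzyme wells and Hill-fitted. Unlinked protease, 25 nM, pH 8.0 Tris buffer; compounds up to 114 microM, 15-min preincubation.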

Compound: CC(C)c1onc(-c2c(Cl)cccc2Cl)c1COc1ccc(/C=C/c2cccc(C(=O)O)c2)c(Cl)c1
- Potency (Furin (Homo sapiens)): 8.55 µM (active)
- Potency [1]: 24.1 µM (active)
- Potency [2]: 24.1 µM (active)
- Potency [3]: 6.7 µM (active)
- Potency [4]: 2.47 µM (active)
- Potency [5]: inactive
- Potency [6]: inactive
- outcome [7]: inactive

Compound: Cc1cccc(-c2[nH]c(C(C)(C)C)nc2-c2ccc3nccnc3c2)n1
- Potency [8]: inactive
- Potency [9]: inactive
- Potency [3]: inactive
- outcome [10]: inactive

Compound: CCCC(CCC)C(=O)O
- Potency [8]: inactive
- Potency [9]: inactive
- outcome [10]: inactive

Compound: NC(=O)c1cnccn1
- Potency [8]: inactive
- Potency [9]: inactive
- outcome [10]: inactive

Compound: C[C@]12CCC(=O)C=C1CC[C@@H]1[C@@H]2[C@@H](O)C[C@@]2(C)[C@H]1CC[C@]2(O)C(=O)CO
- Potency [8]: inactive
- Potency [9]: inactive
- outcome [10]: inactive

Compound: CNC[C@H](O)c1cccc(O)c1
- Potency [8]: inactive
- Potency [9]: inactive
- outcome [10]: inactive

Compound: O=c1n(CCCN2CCN(c3cccc(Cl)c3)CC2)nc2ccccn12
- Potency [8]: 79.4 µM (active)
- Potency (Furin (Homo sapiens)): 24.1 µM (active)
- Potency [9]: 26.7 µM (active)
- Potency [1]: 24.1 µM (active)
- Potency [3]: 26.7 µM (active)
- Potency [4]: inactive
- outcome [7]: inactive

Compound: CC(C)C[C@H](NC(=O)[C@@H](O)[C@H](N)Cc1ccccc1)C(=O)O
- Potency [8]: inactive
- Potency [9]: inactive
- Potency [3]: inactive
- outcome [10]: inactive

Compound: C1COC(NC(C2CC2)C2CC2)=N1
- Potency [8]: inactive
- Potency [9]: inactive
- Potency [3]: inactive
- outcome [10]: inactive

Compound: CCCCNc1cc(C(=O)O)cc(S(N)(=O)=O)c1Oc1ccccc1
- Potency [8]: 50.1 µM (active)
- Potency (Furin (Homo sapiens)): 27 µM (active)
- Potency [9]: 29.9 µM (active)
- Potency [1]: 27.1 µM (active)
- Potency [2]: inactive
- outcome [7]: inactive

Compound: O=C(Nc1nc2ccccc2n1CCN1CCOCC1)c1cccc([N+](=O)[O-])c1
- Potency [8]: inactive
- Potency [9]: inactive
- Potency [3]: inactive
- outcome [10]: inactive

Compound: O=C1CCc2cc(OCCCCc3nnnn3C3CCCCC3)ccc2N1
- Potency [8]: inactive
- Potency [9]: inactive
- outcome [10]: inactive

Compound: CCc1cncnc1N1CCN(Cc2nc3ccc(C(F)(F)F)cc3[nH]2)CC1
- Potency [8]: inactive
- Potency [9]: inactive
- Potency [3]: inactive
- Potency [11]: inactive
- Potency [12]: inactive

Compound: N[C@@H]1CONC1=O
- Potency [8]: inactive
- Potency [9]: inactive
- Potency [3]: inactive
- outcome [10]: inactive

Compound: OC(CCN1CCCCC1)(c1ccccc1)C1CC2C=CC1C2 (stereo unspecified)
- Potency [8]: inactive
- Potency [9]: inactive
- Potency [3]: inactive
- outcome [10]: inactive

Compound: O=C(C1CC1)N1CC[C@@H](Cn2c(-c3ccc(-c4ccc5occc5c4)cc3)nc3cnccc32)C1
- Potency (Furin (Homo sapiens)): 15.2 µM (active)
- Potency [1]: 24.1 µM (active)
- Potency [2]: 24.1 µM (active)
- Potency [3]: 10.8 µM (active)
- outcome [7]: inactive

Compound: Cc1[nH]c(=O)c(C#N)cc1-c1ccncc1
- Potency [1]: inactive
- Potency [2]: inactive
- Potency [4]: inactive
- outcome [7]: inactive

Compound: CCCc1nn(C)c2c(=O)[nH]c(-c3cc(S(=O)(=O)N4CCN(C)CC4)ccc3OCC)nc12
- Potency [11]: inactive
- Potency [12]: inactive

Compound: N=c1nc(N2CCCCC2)cc(N)n1O
- outcome [10]: inactive

Compound: O=C(O)COCCN1CCN(C(c2ccccc2)c2ccc(Cl)cc2)CC1 (stereo unspecified)
- outcome [10]: inactive

Compound: OCCn1cc(-c2cnc3nnn(Cc4ccc5ncccc5c4)c3n2)cn1
- Potency [13]: inactive

Compound: COc1cc2c(cc1OC)CN(CCc1ccc(NC(=O)c3cccc4c(=O)c5cccc(OC)c5[nH]c34)cc1)CC2
- Potency [13]: 44.1 µM (active)
- Potency [4]: 55.5 µM (active)

From PubChem BioAssay (NCATS)
